Assay results from PubChem BioAssay AID2315 (National Center for Advancing Translational Sciences (NCATS), 2010).
About 27,000 (9.3%) of roughly 290,000 compounds were called active. The sample holds actives, similar compounds and a random draw of the others, so the mix is not that of the screen. Unmarked numbers belong to inactive results. Cut-off read from the data, not from the text of the source: active = inhibition mostly above about 28% (no sharp cut-off); inactive = mostly below about 43%.

test: A qHTS for Small Molecule Inhibitors of Shiga Toxin; details: Vero cells, Shiga toxin protein synthesis inhibition reporter; at 38.7 µM, active compounds read high; note: 0% is about no effect

SMILES | inhibition
Cc1ccc(NS(=O)(=O)c2ccc(-c3coc(C)n3)cc2)c(C)c1 | -3.55%
CSc1nnc(CNC(=O)c2ccccc2)n1-c1ccc(F)cc1 | -6.7%
O=C(CSc1nc2ccc([N+](=O)[O-])cc2[nH]1)c1ccc(Cl)cc1 | -3.36%
Cc1cc(OCC(=O)NCC(O)c2ccccc2)c2c(C)c(C)c(=O)oc2c1 (stereo not drawn) | 0.938%
Nc1nc(Nc2ccccc2F)nc(NC2CCCCC2)c1[N+](=O)[O-] | 2.97%
O=C(CN1C(=O)S/C(=C\c2ccccc2Cl)C1=O)NC1C=CS(=O)(=O)C1 (stereo not drawn) | -2.51%
Cc1cc(C)c2oc(C(=O)Nc3ccc(S(=O)(=O)Nc4nccc(C)n4)cc3)cc(=O)c2c1 | 2.27%
COc1ccc(C(=O)NCCSc2ccccc2C)cc1 | 47.6% (active)
CCN(CC)C(=O)c1sc2nc(-c3ccccc3)ccc2c1N | 165% (active)
COC(=O)c1ccc(/C=N/NC(=O)C(=O)N2CCCCCC2)cc1 | -5.76%
CN(c1cccc(NC(=O)Nc2ccc(Cl)cc2)c1)S(C)(=O)=O | 66.3% (active)
CN(C)CCCNC(=S)N1CCN(c2nc(-c3ccccc3)cs2)CC1 | 23.7%
O=C(Nc1ccccc1)c1ccccc1NC(=O)C(F)(F)F | 52.8%
CNS(=O)(=O)c1cccc(C(=O)NCC2CCCCC2)c1 | 10.6%
CC1CCCC(C)N1C(=O)CSc1nnnn1C1CCCC1 (stereo not drawn) | 53.7% (active)
COc1ccccc1C(=O)Nc1ccnn1C1CCN(Cc2cnn(C)c2)CC1 | 14.1%
Cc1ccc(C)c(NC(=O)NNC(=O)c2ccc3ccccc3c2O)c1 | -2.25%
O=C(Cc1ccc(Cl)cc1)NCc1nc(-c2ccccc2)no1 | -5.48%
COc1cccc(C(=O)N/N=C(\C)c2cccc(NC(=O)c3ccc(F)cc3)c2)c1OC | 77.4% (active)
Cc1ccc(CSc2nc3[nH]ncc3c(=O)[nH]2)cc1 | 136% (active)

SMILES | inhibition
Cc1cccc(N=C2NN=C(c3c[nH]c4ccccc34)CS2)c1 | 42.1% (active)
CCOc1ccc(N/C(N)=N/c2nc(C)c(C)c(=O)[nH]2)cc1 | 0.318%
O=S(=O)(c1ccc(Cl)cc1)c1nc(-c2ccco2)oc1N1CCCCC1 | -0.989%
O=C(CN1C(=O)NC2(CCCCC2)C1=O)NCCc1c[nH]c2ccccc12 | -14%
CCNc1nc(NCC)nc(N/N=C/c2ccc(O)c(OC)c2)n1 | -4.76%
O=C(OCC(=O)c1cccs1)c1ccc([N+](=O)[O-])o1 | 41.9%
O=C(c1cccs1)N1CCC(c2nc3ccccc3s2)CC1 | 18.9%
COc1ccc(OCCCC(=O)NCCc2ccccc2)cc1 | -4.42%
Cc1cc(/C=N/n2cnnc2)c(C)n1-c1cccc(C(=O)O)c1 | 26.3%
CC(CN1CCOCC1)OC(=O)c1ccc(Cl)cc1Cl (stereo not drawn) | 38.1%
CC1CC(C)CN(CCCNC(=O)Cn2ncc3c([nH]c4ccccc43)c2=O)C1 (stereo not drawn) | -7.63%
C/C(=N\OCC(=O)Nc1ccc(Br)cc1)c1cccs1 | 40.3%
CC(C)=C1SC(N2CCN(c3cccc(C)c3)CC2)=NC1=O | -21.2%
O=C(CSc1nc2ccccc2[nH]1)Nc1nc(-c2ccccc2)c(-c2ccccc2)o1 | -6.45%
CCOc1ccc(C(=O)COC(=O)c2ccc(-n3cnnn3)cc2)cc1 | -9.12%
O=c1ccc2cc(S(=O)(=O)Nc3ccccc3F)ccc2o1 | -8.1%
c1ccc(Nc2nc(-c3ccncc3)cs2)nc1 | 75.1% (active)
Cc1ccc(N(C(=O)c2snc(C(N)=O)c2N)C(C(=O)NCC2CCCO2)c2c[nH]c3ccccc23)cc1 (stereo not drawn) | 23.7%
COc1cccc(NC(=S)NCc2ccco2)c1 | -1.12%
O=C(CCN1C(=O)[C@@H]2Cc3ccccc3CN2C1=O)NCCc1ccccc1 | -8.8%

SMILES | inhibition
COc1ccc(C(=O)NC(C)CCc2ccccc2)c(OC)c1 (stereo not drawn) | 22.2%
CNC(=O)C1CCN(S(=O)(=O)c2c(C)noc2/C=C/c2cccc(C)c2)CC1 | -9.45%
CCCOC(=O)Nc1sc2c(c1C(=O)OCC)CCC2 | -17.5%
COc1ccc(CCNC(=O)CSCc2ccc(Br)cc2)cc1OC | -18.8%
Cc1sc2nc(SCC(N)=O)n(C)c(=O)c2c1C | 8.03%
Cc1cc(N)n2nc(-c3ccc(C(C)(C)C)cc3)cc2n1 | 88.7% (active)
O=C1CCCc2nn(-c3ccccc3)nc21 | 54.6% (active)
CCOC(=O)c1c(NC(=O)CSc2nccc(=O)[nH]2)sc(C)c1C | -11.1%
Cc1ccc(/C=N/NC(=O)C2=NNC(c3ccccc3)(c3ccccc3)C2)c(O)c1 | 33.7%
COc1ccc(CCNC(=S)N2CCN(S(=O)(=O)c3ccc(Cl)cc3)CC2)cc1 | -14.7%
COc1ccc(-c2cc(C(=O)NCCCN3CCOCC3)no2)cc1 | 20%
COc1cccc(N(CC(=O)NCc2ccccc2)C(=O)CCC(=O)Nc2nccs2)c1 | -2.69%
CCc1nc(N2CCN(C(C)=O)CC2)c2c3c(sc2n1)CCCC3 | -5.44%
Fc1cccc(Cl)c1CSc1ccc(-c2ccco2)nn1 | 89% (active)
O=C(O)c1ccc(N/N=C/c2cn(-c3ccccc3)nc2-c2cccs2)cc1 | 46.3%
COc1ccc(C2=NN(C(=O)c3cccnc3)C(c3ccccc3)C2)cc1 (stereo not drawn) | -14.3%
O=C(CCn1nnc2ccccc21)OCC(=O)c1ccc([N+](=O)[O-])cc1 | -9.08%
COc1ccc(C2Nc3ccccc3C(=O)N2c2ccc(F)cc2)cc1Cn1nnc2ccccc21 (stereo not drawn) | -5.43%
